This is one part of a sample in which hits are shown more often than they occur.
Eya2 phos inh = inhibitors of human Eya2 phosphatase activity. O00167. Potency, µM (highest dose often 76.9 µM), without a hit: top-dose activity, negative = inhibition, usual class: inhibitors. 0.006% of 330,000 active. recombinant Eya2, OMFP fluorescence dephosphorylation (OMFP is methylfluorescein phosphate); also: % is scaled to controls: 0 for no effect and ±100 for the full control effect
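Eya2 protein (added as 0.2 uM solution) was preincubated with compound for 10 min at ambient temperature in 50 mM HEPES pH 7.5, 50 mM NaCl, 5 uM MgCl2, 0.05% BSA, 1 mM DTT. OMFP (added at 50 uM) then reacted 10 min; fluorescence read at 485/525 nm.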
GALK inh = inhibitors of human galactokinase. P51570. Purified GALK, Kinase-Glo residual ATP luminescence. Potency, µM (series often up to 57.5 µM), for the others: top-dose activity change, negative = inhibition, most hits filed as inhibitors. 0.007% of 270,000 active; also: % is scaled to controls: 0 for no effect and ±100 for the full control effect
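5 nM enzyme, 35 uM ATP, 100 uM galactose, 20 mM HEPES pH8.0, 5 mM MgCl2; 1 h RT; residual ATP by Kinase-Glo Plus luminescence, qHTS format.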
USP2a block = blocks human ubiquitin-specific protease USP2a; 0.01% of 330,000 active; USP2 core, Ub-CHOP2 coupled fluorogenic reporter, 485/531; Potency, µM (doses to about 38.3 µM), for inactives: at the highest dose activity change, negative = inhibition, actives largely listed as inhibitors; AID 463254; O75604;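 also: plate controls were DMSO wells for no effect and full inhibition by NEM control for full effect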
Target sequence (O75604 whole entry, looked up): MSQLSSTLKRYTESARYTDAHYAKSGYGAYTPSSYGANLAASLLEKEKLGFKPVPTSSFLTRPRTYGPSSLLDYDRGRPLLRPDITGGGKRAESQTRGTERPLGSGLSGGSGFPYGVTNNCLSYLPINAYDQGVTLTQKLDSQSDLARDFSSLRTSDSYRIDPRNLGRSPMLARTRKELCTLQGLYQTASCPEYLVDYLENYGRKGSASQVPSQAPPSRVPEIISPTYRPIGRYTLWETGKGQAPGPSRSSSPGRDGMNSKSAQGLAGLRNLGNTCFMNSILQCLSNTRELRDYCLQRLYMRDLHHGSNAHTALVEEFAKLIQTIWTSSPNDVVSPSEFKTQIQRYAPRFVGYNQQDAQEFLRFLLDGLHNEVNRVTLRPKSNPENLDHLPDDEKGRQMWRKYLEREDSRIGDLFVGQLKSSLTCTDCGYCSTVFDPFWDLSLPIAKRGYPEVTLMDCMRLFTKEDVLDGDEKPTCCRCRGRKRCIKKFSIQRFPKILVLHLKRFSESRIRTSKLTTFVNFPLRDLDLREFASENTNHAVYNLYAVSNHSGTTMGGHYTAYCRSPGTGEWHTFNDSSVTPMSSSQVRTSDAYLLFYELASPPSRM
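Deubiquitinase activity read as fluorescence (485/531 nm) after Ub-CHOP2 cleavage activates the enterokinase reporter on its substrate; USP2 core 10nM, Ub-CHOP2 and substrate 25nM each, 30min compound preincubation then 60min RT; data normalized to NEM, curves fitted.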
ClpP mod = qHTS Assay for Activators of ClpP. 1.9% of 340,000 active. ATP-dependent Clp protease proteolytic subunit (Bacillus subtilis (strain 168)), P80244. Potency, µM (titrated, usually from 57.5 µM), for the others: at the top dose activity change, negative = active. purified B. subtilis ClpP, FRET peptide cleavage, 20 min; active = well fitted falling curve with a large enough effect; inconclusive = small, poorly fitted or top-dose-only effect; inactive = no such curve, though single readings can be large or run the other way; also: the source files actives as falling curves though it sought activators and does not explain the sign; nearly all actives have a fitted effect of over 65% in size
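FRET quenching reversal measured ClpP activation: 10 microg/mL B. subtilis ClpP at pH 8 with the FRET-FV decapeptide, read at 430 nm after 320 nm excitation. The 20-min minus 0-min signal was scaled between DMSO/no-enzyme wells and ADEP (5.8 microM final).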
Starred values were filed as active, the others as inactive; ? = inconclusive; · = not tested or not shown; [ ] = another dose, or the depositor's remark. Unless noted, calls follow the shape of the dose curve; as a rule, active = well fitted inhibition curve with a large enough effect; inconclusive = small, poorly fitted or top-dose-only effect, or effect the other way; inactive = flat fitted curve, though single readings scatter. Potency is read from the fitted curve at half-maximal effect.

SMILES | Eya2 phos inh | GALK inh | USP2a block | ClpP mod
CCOC(=O)c1c(O)c2ccccc2n(C)c1=O | 5.0% | -2.1% | 0.7% | ·
COC(=O)C1=C(C)N=C2SCCC(=O)N2C1c1cccs1 (stereo not given) | 10.9% | 6.0% | 0.8% | -0.6%
COc1ccc(-c2nnc(-c3ccc(N(C)C)cc3)o2)cc1 | · | -1.1% | · | ?
COc1ccc(/C=C/C(=O)Nc2ccncc2)cc1OC | -9.5% | -2.2% | 8.4% | ·
O=C(Nc1nncs1)c1ccc(Br)c(S(=O)(=O)N2CCCC2)c1 | -1.1% | -7.0% | -0.1% | 31.6µM*
Cc1cc(C)c(S(=O)(=O)N2CCCCC2CCNC(=O)C(=O)NCc2ccco2)c(C)c1 (stereo not given) | -6.1% | · | 6.9% | 14.1µM*
CCc1nnc(NC(=O)CSc2ccc(-c3ccc(C)cc3)nn2)s1 | -1.4% | -1.5% | 0.7% | -0.8%
COc1ccc(OC(=O)c2nc(SCc3ccc(C)cc3)ncc2Cl)cc1 | · | · | · | -1.7%
C=CCn1c(CCC(=O)O)ccc1-c1ccc(OC)cc1 | -0.7% | 0.6% | -0.7% | ?
CCOC(=O)C(CCc1ccccn1)c1ccccc1 (stereo not given) | · | · | · | 7.94µM*
Cc1cccn2c(/C=N/OCc3cccc(F)c3)c(-c3ccc(Cl)cc3)nc12 | -4.3% | -0.8% | -0.1% | 22.4µM*
COc1cc(NC(=O)c2ccc(-c3nc(CSc4ccccc4)c(C)o3)cc2)cc(OC)c1 | · | · | · | 14.1µM*
CCOc1ccc(OCC(=O)OCC(=O)NCC2CCCO2)cc1 (stereo not given) | 11.7% | · | 0.3% | -1.0%
C=CCNc1nc2c(c(=O)[nH]c(=O)n2C)n1CC(O)COc1ccc2ccccc2c1 (stereo not given) | 12.9% | · | 0.7% | 0.1%
O=C(Nc1nncs1)c1cccc(S(=O)(=O)N2CCCC2)c1 | -20.3% | -0.1% | 2.6% | -0.1%
COc1cccc(COc2ccc3c(C)c(Cc4ccccc4)c(=O)oc3c2)c1 | · | · | · | 12.6µM*
COC(=O)Cc1[nH]nc2c1C(c1cc(OC)c(OC)c(OC)c1)C(C#N)=C(N)O2 (stereo not given) | 0.8% | 0.8% | 0.0% | -1.5%
O=C(CSc1nc2ccccc2n1Cc1ccc(F)c(Cl)c1)N1CCN(c2ccc(F)cc2)CC1 | · | · | · | 0.3%
Cc1ccc2[nH]c(=O)c(CN(CCO)C(=O)N(C)C)cc2c1 | · | · | · | 28.2µM*
Cc1ccc(CNC(=O)c2ccccc2NS(C)(=O)=O)cc1 | -26.2% | 3.1% | 3.6% | 28.2µM*
COc1ccc(Cl)cc1NC(=O)CN1C(=O)NC2(CCCC2)C1=O | -16.8% | -1.4% | 0.5% | ·
COc1ccc(-c2ccc(OC)c([C@H]3[C@H]4C=CC[C@@H](C)[C@@H]4C(=O)N3Cc3ccccc3)c2)cc1 | 2.7% | 0.1% | 7.4% | 25.1µM*
COC(=O)c1ccc2nc(NC(=O)C(C)C)sc2c1 | -1.6% | 0.6% | -1.9% | ·
CN(CC(=O)OCC(=O)NC(=O)c1cccn1C)S(=O)(=O)c1ccc(Cl)cc1 | 10.3% | -1.1% | -0.3% | -4.6%
CN(C(=O)COC(=O)c1cc2ccccc2cc1O)c1ccccc1 | -5.0% | · | 2.7% | -4.1%
SMILES | Eya2 phos inh | GALK inh | USP2a block | ClpP mod
CCn1c2ccccc2c2cc(/C=N/n3cnnc3)ccc21 | -4.1%[15.4 µM] | 0.0% | 0.3% | 25.1µM*
Nc1ccc2nc(-c3cccnc3)[nH]c2c1 | -8.1% | 1.2% | 2.6% | 1.0%
Cc1ccc(N(CC(=O)NC2CCCCC2)C(=O)CCC(=O)Nc2nccs2)cc1 | 6.9% | -2.4% | 0.7% | -12.3%
COC(=O)c1sc2ncccc2c1OCc1ccc(Cl)cc1 | 13.8% | -0.3% | 0.9% | 35.5µM*
COc1ccc(CNC(=O)CCSc2nc(-c3ccc4c(c3)OCO4)cc(C(F)(F)F)n2)cc1 | 2.7% | -0.7% | -0.5% | 7.94µM*
Cc1cc(C)cc(N2CC(O)=C(c3nc4ccccc4c(=O)[nH]3)C2=N)c1 | -0.8% | -1.2% | -0.9% | ·
Cc1ccc(S(=O)(=O)N2CC(O)CC2C(=O)O)cc1 (stereo not given) | -9.5% | -2.4% | 4.1% | 35.5µM*
COc1cc(OC)c2c(-c3cccc(-c4cccc(C)c4)c3)cc(=O)oc2c1 | -5.2% | · | -0.3% | 22.4µM*
CN1CCN(/N=C/c2nc(-c3cccc([N+](=O)[O-])c3)n3ccccc23)CC1 | -9.9% | 0.2% | -2.0% | -28.8%
CCCC(=O)NC(=S)Nc1ccc(N2CCN(C(=O)c3cccs3)CC2)cc1 | -1.9% | 3.5% | 0.9% | -3.1%
O=C(c1ccc(Cl)c(S(=O)(=O)N2CCOCC2)c1)N1CCOCC1 | 5.4% | 0.8% | 0.1% | 31.6µM*
CCCCCCSc1cc(-c2nc3cc(C)ccn3c2NCCCC)ccc1OC | -27.3% | · | -1.1% | 15.8µM*
CCCCn1c(=O)nc2n(-c3ccccc3C)c3ccccc3cc-2c1=O | -3.9% | 1.0% | -0.9% | 17.8µM*
COc1ccc(-c2ncccc2O)cc1 | -4.7% | 1.8% | 4.9% | 25.1µM*
Cc1nc2c(C(=O)NCc3ccccc3Cl)cnn2c(C)c1Cc1c(F)cccc1Cl | · | · | · | -27.4%
CCCCN(C(=O)NC(=O)Nc1c(C)cc(C)cc1C)S(C)(=O)=O | -23.3% | 0.6% | 1.3% | 1.4%
CN(C)c1ccc(/C=N/NC(=O)CCC(=O)NCc2ccccc2)cc1 | 7.7% | 1.9% | 2.3% | 10µM*
Cc1nc2c(C(=O)N3CCN(C)CC3)cnn2c(C)c1Cc1ccc(Cl)cc1 | 19.7% | 0.8% | 0.2% | 25.1µM*
C=CCNC(=O)C1CCN(c2nc(C)cc(-c3ccccc3)n2)CC1 | 10.7% | 5.4% | 1.6% | 25.1µM*
CCCC(=O)NC(=S)Nc1ccccc1C(F)(F)F | · | 1.3% | · | 0.8%
COc1cccc(NC(=O)Cn2c(=O)n(-c3ccc(Cl)cc3)c(=O)c3sc4ccccc4c32)c1 | · | · | · | 31.6µM*
Cc1c(Cl)cccc1NC(=O)C(C)n1c(=O)cc(-c2ccccc2)c2c(C)nn(C)c21 (stereo not given) | · | · | · | 77.4%
COc1ccc(CNCC(=O)Nc2cccc(S(N)(=O)=O)c2)cc1 | -5.0% | 2.3% | -12.2% | 35.5µM*
CCOc1ccc2c3c(c(=O)oc2c1OCC)CCCC3 | -1.6% | -4.6% | 3.9% | ?
CCOC(=O)C1CCN(C(=O)Nc2ccc3snnc3c2)CC1 | 10.3% | 6.6% | -1.2% | -11.9%
SMILES | Eya2 phos inh | GALK inh | USP2a block | ClpP mod
O=C(NN1CCN(Cc2ccccc2Cl)CC1)c1ccc(Cl)cc1 | 0.1% | -2.3% | 1.6% | 1.1%
Cc1cc(C)c(CN2CCN(Cc3ccc(C)o3)C(CCO)C2)c(-n2cccn2)c1 (stereo not given) | -2.5% | 5.0% | -6.0% | 25.1µM*
Cc1ccc(C(=O)CCC(=O)CCC(=O)O)cc1 | · | · | · | 0.1%
COC(=O)c1[nH]c2cc(OC)ccc2c1NC(=O)CCN1CCN(c2cccc(C)c2C)CC1 | -0.3% | 3.7% | 0.9% | 25.1µM*
CCOC(=O)C1CCN(C(=O)Nc2ccc3nccnc3c2)CC1 | -2.8% | -1.4% | 1.1% | 31.6µM*
CC(Sc1nnc(-c2ccco2)n1N)C(=O)NC1CCCCC1C (stereo not given) | 15.7% | · | 3.0% | -2.4%

Screening data deposited in PubChem BioAssay by National Center for Advancing Translational Sciences (NCATS).
